# In PubChem BioAssay AID588591 (National Center for Advancing Translational Sciences (NCATS), 2011):
# “And” between values parts separate entries of the source, which are not always exact repeats. Identical values can stand only once. Hit rate of the full screen: of about 390,000 compounds, about 4,700 (1.2%) were called active. Where a call stands in place of a potency, no number is given. Roughly 4% stayed inconclusive and do not appear here. Calls come from the whole dose curve; as a rule, active = well fitted inhibition curve with a large enough effect; inconclusive = small, poorly fitted or top-dose-only effect, or another doubt; inactive = no such curve, though single readings can be large or run the other way. Many of the other results were omitted from the sample, so actives are more common in it than they were.
# Target: DNA polymerase eta (Homo sapiens) (UniProt Q9Y253)
# Test: qHTS for Inhibitors of Polymerase Eta
# Details: recombinant Pol eta, fluorescent DNA replication assay; series mostly up to 114 µM
# Method in brief: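 Pol eta at 10 nM preincubated with compounds 15 min at room temperature; reaction started with fluorescent substrate (50 nM final) and read kinetically at 0 and 10 min.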
# Potency is the fitted concentration of half-maximal effect.
# Sequence of DNA polymerase eta (Homo sapiens) (Q9Y253 whole entry, looked up): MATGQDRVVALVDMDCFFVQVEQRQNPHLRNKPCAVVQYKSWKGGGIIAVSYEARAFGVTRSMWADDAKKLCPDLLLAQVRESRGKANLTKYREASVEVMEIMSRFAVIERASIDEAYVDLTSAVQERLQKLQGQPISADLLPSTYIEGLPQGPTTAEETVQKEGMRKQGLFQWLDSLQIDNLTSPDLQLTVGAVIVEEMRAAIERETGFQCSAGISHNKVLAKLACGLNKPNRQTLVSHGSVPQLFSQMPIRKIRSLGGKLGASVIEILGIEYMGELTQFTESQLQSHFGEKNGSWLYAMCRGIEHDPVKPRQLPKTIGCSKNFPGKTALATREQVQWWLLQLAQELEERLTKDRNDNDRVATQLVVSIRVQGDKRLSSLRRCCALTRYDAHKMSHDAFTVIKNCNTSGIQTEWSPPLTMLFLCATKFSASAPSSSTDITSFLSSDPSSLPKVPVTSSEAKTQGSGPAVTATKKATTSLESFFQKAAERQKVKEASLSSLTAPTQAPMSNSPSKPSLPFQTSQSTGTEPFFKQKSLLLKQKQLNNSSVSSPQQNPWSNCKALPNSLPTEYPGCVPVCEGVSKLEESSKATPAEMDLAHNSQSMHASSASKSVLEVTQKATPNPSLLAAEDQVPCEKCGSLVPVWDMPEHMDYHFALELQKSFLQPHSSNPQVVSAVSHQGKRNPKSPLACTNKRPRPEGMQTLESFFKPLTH
row,SMILES,Potency
1,COc1cc(CNCCSc2nnnn2C)ccc1OCc1ccc(Cl)cc1Cl,inactive
2,CCc1ccccc1NC(=O)Cc1ccc(NC(=O)N2CCCCc3ccccc32)cc1,inactive
3,COc1cccc2c(C)c(C(=O)O)[nH]c12,12.6 µM (active)
4,C/C=C(\C)C(=O)N1CC2(CC(c3cccc(NC(=O)CCCCC)c3)=NO2)C[C@@H]1C(N)=O (stereo partly specified),inactive
5,COC(=O)Nc1ccc(S(=O)(=O)Nc2cc(OC)nc(OC)n2)cc1,inactive
6,CCOC(=O)c1sc(NC(=O)CSc2nc(O)c(Cc3ccccc3)c(=O)[nH]2)nc1C,inactive
7,CC(N)=NCc1cccc(CN)c1,inactive
8,COc1ccc(NC(=O)CSc2nc(NS(=O)(=O)c3ccc(C)cc3)cc(=O)[nH]2)cc1,inactive
9,O=C(CCNC(=O)c1ccccc1)NN=Cc1ccc(Br)o1,56.2 µM (active)
10,Cc1ccc(NC(=O)c2oc3ccccc3c2C)c([N+](=O)[O-])c1,inactive
11,CC(C)(C)C1CCc2c(sc(NC(=O)c3ccccc3F)c2C(=O)N2CCCCC2)C1 (stereo unspecified),inactive
12,Cc1ccc(F)cc1NC(=O)CCSc1nc(-c2ccco2)cc(C(F)(F)F)n1,inactive
13,Oc1ccccc1-c1nc(/C=C/c2ccc(F)cc2)no1,inactive
14,CCc1nc2cccnc2n1-c1ccc(CC(=O)Nc2c(C)cccc2C)cc1,inactive
15,Cc1ccccc1CSc1nnc(-c2ccccc2)c(=O)[nH]1,inactive
16,COC(=O)c1ccc(NC(=O)c2cnn(-c3ccc(Cl)cc3)c2C2CCN(C(=O)OC(C)(C)C)CC2)cc1,inactive
17,CC(C)(C)c1ccc(C(=O)NCC(c2ccco2)S(=O)(=O)c2ccc(F)cc2)cc1 (stereo unspecified),inactive
18,O=C(CSCc1ccc([N+](=O)[O-])cc1)NCCSCc1ccccc1,inactive
19,CC(=O)c1sc2nc(SCC(=O)N3CCCCC3)[nH]c(=O)c2c1C,10 µM (active)
20,CC1=C(C(=O)OCc2ccc(C)cc2)C(c2ccccc2Cl)CC(=O)N1 (stereo unspecified),inactive
21,COc1ccc(NC(=O)CCNS(=O)(=O)c2ccc3c(c2)CCCC(=O)N3)cc1Cl,inactive
22,COc1ccc(-c2nn(CC(=O)Nc3ccccc3F)c3c2cnc2ccc(F)cc23)cc1,inactive
23,CCOC(=O)c1ccc(CN(Cc2ccccc2)S(=O)(=O)c2ccc(Cl)cc2)cc1,inactive
24,CC(/C=C/C1(O)C(C)CC(=O)CC1(C)C)OC1OC(CO)C(O)C(O)C1O (stereo unspecified),31.6 µM (active)

row,SMILES,Potency
1,CC(=O)Nc1cccc(NC(=O)CSc2nccn2Cc2ccc3c(c2)OCO3)c1,inactive
2,O=c1cc(-c2ccccc2)[nH]c2nc(Cl)ccc12,inactive
3,Cc1ccc(CN2CCc3nc(N4CCN(C)CC4)ncc3C2)cc1,inactive
4,CC(=O)c1ccc(S(=O)(=O)N2CCN(C(=O)/C=C/c3ccc4ccccc4n3)CC2)cc1,39.8 µM (active)
5,O=C(O)c1ccc(NN=CC2=C(N3CCOCC3)/C(=C/c3ccccc3)CC2)cc1,39.8 µM (active)
6,Cc1cc(C)c2nc(-c3cccnc3)cc(C(=O)Nc3ccc(S(=O)(=O)Nc4onc(C)c4C)cc3)c2c1,44.7 µM (active)
7,NC(=O)c1c(NC(=O)CSc2nnc(-c3ccco3)n2N)sc2c1CCCC2,12.6 µM (active)
8,COC(=O)c1ccc(NC(=O)c2cccc3c2C(=O)N(C2CCCCC2)C3)cc1,inactive
9,Fc1ccc(Nc2nc(SCc3ccccc3Cl)nc3ccccc23)cc1,inactive
10,Cc1ccc(C)c(Cn2c(C(=O)O)c(CNCc3cccs3)c3ccccc32)c1,inactive
11,COc1cccc(NC(=O)c2ccc3nc(CCc4ccccc4)oc3c2)c1,inactive
12,CC(=O)N1CCCc2cc(S(=O)(=O)N3CCC(C(=O)NCc4ccc(C)cc4)CC3)ccc21,inactive
13,O=C(CN1CCSc2ccccc21)N1CCN(c2ccccc2)CC1,inactive
14,O=C(NCCCO)C(=O)Nc1c2c(nn1-c1ccccc1)CSC2,inactive
15,COc1ccc(CCOC2OC(CO)C(OC(=O)/C=C/c3ccc(O)c(OC)c3)C(O[C@H]3O[C@@H](C)[C@H](O)[C@@H](O)[C@H]3O)C2O)cc1O (stereo partly specified),inactive
16,CCCn1c2ccccc2c2cnn(CC(=O)N(C)c3ccccc3CC)c(=O)c21,inactive
17,Cc1ccc(C)c(N2CCN(CCCNC(=O)Nc3ccc(Cl)cc3)CC2)c1,inactive
18,COc1ccccc1-n1c(-c2cc(-c3ccco3)[nH]n2)n[nH]c1=S,50.1 µM (active)
19,Cc1cccc(NC(=O)C2CCN(C(=O)NC3CCCCC3)CC2)c1,inactive
20,O=C(NCC12CC3CC(CC(C3)C1)C2)c1cc2nc(-c3ccccc3)cc(C(F)(F)F)n2n1,inactive
21,COc1ccc(C(=O)Nc2nonc2-c2ccc(OC)c(OC)c2)cc1Cl,inactive
22,CCc1nc2cccnc2n1-c1ccc(C(=O)O)cc1,20 µM (active)
23,O=C1c2cccc3cccc(c23)N1CN1CCN(c2ccccn2)CC1,inactive
24,COc1ccc2c(c1)c(=O)c(C(=O)c1ccccc1)cn2CC(=O)Nc1ccc2c(c1)OCCO2,inactive

row,SMILES,Potency
1,CCOc1ccc(C(=O)N2CCN(CCc3ccccn3)CC2)cc1,inactive
2,CCN(CC)S(=O)(=O)c1ccc(C(=O)N=c2sc3cccc(OC)c3n2C)cc1,inactive
3,O=C(CCc1nc(CN2CCN(S(=O)(=O)c3ccc(Cl)cc3)CC2)no1)N1CCCCC1,inactive
4,Cc1cc(C)cc(Oc2c(C(F)(F)F)oc3cc(OCC(=O)O)ccc3c2=O)c1,35.5 µM (active)
5,Cc1ccc(NC(=O)c2cc(-c3ccc(C)o3)nc3ccccc23)nc1,22.4 µM (active)
6,COc1cc(C(=O)NCCc2csc3nc(-c4ccccc4C)nn23)cc(OC)c1OC,inactive
7,CCC(=O)N1CCc2cc(S(=O)(=O)NC(Cc3ccccc3)C(=O)NCc3ccc(C)cc3)ccc21 (stereo unspecified),inactive
8,CCOC(=O)c1ccc(NC(=O)C2CCN(S(=O)(=O)c3ccc4c(c3)CCCC(=O)N4)CC2)cc1,inactive
9,CC(C)c1ccc2c(c1)c(SC(C)(C)C)c(CC(C)(C)C(=O)O)n2Cc1ccc(Cl)cc1,35.5 µM (active) and 25.1 µM (active)
10,CCN1CCN(C(c2ccc(C)cc2)c2c(O)cc(C)n(Cc3ccco3)c2=O)CC1 (stereo unspecified),inactive
11,Fc1ccc(C(Nc2ccc(Cl)c(C(F)(F)F)c2)c2nnc(-c3ccccc3)o2)cc1 (stereo unspecified),inactive
12,Cc1ccc(-c2cn3c(n2)sc2cc(C(=O)NCc4cccs4)ccc23)c(C)c1,inactive
13,O=S(=O)(Nc1ccc2[nH]ncc2c1)c1ccccc1Cl,inactive
14,CCOc1ccccc1C(=O)Nc1ccc2c(c1)N(C)C(=O)c1ccccc1S2,inactive
15,CCc1ccc2ncc3c(-c4ccc(C)cc4)nn(CC(=O)NCc4ccccc4)c3c2c1,inactive
16,Cc1cccc(N(C)C(=O)CS(=O)(=O)c2cccc3nsnc23)c1,inactive
17,Cc1c(C)n(Cc2ccc(Cl)cc2)c2ccc(C(=O)N3CCN(c4ccccc4F)CC3)cc12,inactive
18,CC(=O)c1ccc(S(=O)(=O)Nc2ccc(-c3ccc4nncn4n3)cc2)cc1,20 µM (active)
19,COc1ccc(C(=O)CSc2c(C(C)C)cnc3c2c(=O)n(C)c(=O)n3C)cc1,inactive
20,Cc1ccc(S(=O)(=O)n2nc(C)c(S(=O)(=O)N3CCCCCC3)c2C)cc1,inactive
21,COc1ccc(CCNC(=O)c2c3c(nc4ccccc24)C(=O)N(C2CCCCC2)C3)cc1OC,inactive
22,O=C(COC(=O)c1ccc(Br)o1)NC12CC3CC(CC(C3)C1)C2,inactive
23,COCCNc1ncnc2c1c(-c1ccccc1)cn2-c1ccc(C)c(Cl)c1,inactive
24,Cc1cccc(N2CCN(c3ccc(C(=O)O)cc3NC(=O)c3ccccc3F)CC2C)c1 (stereo unspecified),inactive

row,SMILES,Potency
1,COc1ccc(CNC(=O)c2cc3c(s2)-c2ccccc2OC3)cc1,inactive
2,COc1ccccc1-n1c(SCC(=O)O)nc2sc3c(c2c1=O)CCC3,inactive
3,CCc1nn(CC(=O)NCC(C)c2ccccc2)c(=O)c2cc3occc3n12 (stereo unspecified),inactive
4,CCSc1ncnc2c(C#N)c3n(c12)CCCCC3,inactive
5,COC(=O)c1ccc2c(c1)N(CC(=O)Nc1ccc(C)c(C)c1)C(=O)c1ccccc1S2,inactive
6,CCOc1ccc2nc(N3CCCC(C(=O)Nc4cc(C)ccc4C)C3)sc2c1 (stereo unspecified),inactive
7,CCOC(=O)c1c(C)[nH]c(C)c1S(=O)(=O)N(C)CC(=O)N1CCN(c2ccccc2)CC1,inactive
8,Cc1nn(-c2nc(-c3ccccc3)cc(C(F)(F)F)n2)c(C)c1Cl,inactive
9,Cc1ccc(C(=O)O)cc1-c1ccc(/C=C2\SC(=O)N(CC(=O)Nc3ccc4c(c3)OCO4)C2=O)o1,4.47 µM (active)
10,O=C(NCc1ccc(F)cc1)c1ccc2nc(N3CCCCC3)sc2c1,inactive
11,Cc1cccc(NC(c2cccc(F)c2)c2ccc3ccc(C)nc3c2O)n1 (stereo unspecified),inactive
12,C=CC1C(OC2OC(CO)C(O)C(O)C2O)OC=C(C(=O)OC)C1CC1CC(=O)CC(CC(=O)CCc2ccc(O)cc2)O1 (stereo unspecified),inactive
13,COc1ccc(NC(=O)c2sc3nc[nH]c(=O)c3c2C)cc1,inactive
14,Cc1ccc(S(=O)(=O)c2nc(-c3cccs3)oc2N2CCCCC2)cc1,inactive
15,CCOc1ccc(NC(=O)Cn2c(C)ccc(C#N)c2=O)cc1,inactive
16,Cc1c(CC(=O)N2CCN(C(=O)C3COc4ccccc4O3)CC2)c(=O)oc2c(O)c(O)ccc12 (stereo unspecified),2 µM (active)
17,Cc1ccc(Cl)cc1NC(=O)COC(=O)C1CCCCC1,inactive
18,CCOC(=O)c1ccc(N2C(=O)c3n[nH]c(-c4ccco4)c3C2c2ccc(O)cc2)cc1 (stereo unspecified),inactive
19,COc1ccc2[nH]c3c(C)c4cc[n+](C)cc4c(C)c3c2c1,1.12 µM (active)
20,O=C(COc1ccc(Cl)cc1)N(Cc1ccco1)Cc1ccco1,inactive
21,Cc1ccc(Cl)cc1NC(=O)Cc1ccc(-n2c(C)nc3cccnc32)cc1,inactive
22,CC(C)c1ccc(Cn2c(COc3ccccc3)nc3ccccc32)cc1,inactive
23,COc1cccc2c1C(=O)c1c(O)c3c(c(O)c1C2=O)CC(O)(C(C)=NNC(=O)c1ccc(Cl)c(Cl)c1)CC3OC1CC(N)C(O)C(C)O1 (stereo unspecified),12.6 µM (active)
24,Cc1ccc(Nc2c(-c3ccc(C)cc3)nc3cnccn23)cc1,inactive
